In PubChem BioAssay (NCI):
About 83,000 compounds went through this panel and 20% of them were active in at least one assay; those are over-represented in the sample as a whole.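 A percent growth of 40 corresponds to 60% growth inhibition; 0 means no net growth; -100 means all cells died. Active threshold: below 10.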 Unmarked numbers belong to inactive results. Calls of active or inactive are those of the source.

Each molecule was assayed on KM12 colon (assay: NCI-60 one-dose screen, 48 h (100 = growth as untreated, 0 = no growth, -100 = all killed)). Conditions: 1 µM.
Protocol: Growth inhibition of the KM12 human tumor cell line is measured as a screen for anti-cancer activity. Cells are grown in 96 well plates and exposed to the test compound for 48 hours. Compounds are tested at a single concentration, which is 10^-5 M for most compounds. The reported endpoint is percent growth (GI% or GIPRCNT), where numbers from 0 - 100% represent growth inhibition, and numbers from -100% - 0 represent cell death. For example, a value of 40 represents 60% growth inhibition. A value of 0 means no net growth occurred over the course of the experiment. A value of -40 indicates 40% of cells at the beginning of the experiment died by the end of the experiment. A value of -100 means all cells are dead at the end of the experiment.
NCI-60 Human Tumor Cell Lines Screen was performed using the standard one-dose NCI protocol, which is described in more detail at https://dtp.cancer.gov/discovery_development/nci-60/default.htm.
Compounds with GIPRCNT values below 10 were considered active. Activity score was based on GIPRCNT using the following formula: […]
Score is 0 for GIPRCNT values of 100 or above, 50 for GIPRCNT values of 0, and 100 for GIPRCNT values of -100.

Row | Compound | growth [%]
1 | CC/C(=C(\c1ccc(O)cc1)c1ccc(OCCNC)cc1)c1ccccc1 | 101

Same assay, conditions: 10 µM

Row | Compound | growth [%]
2 | CC/C(=C(\c1ccc(O)cc1)c1ccc(OCCNC)cc1)c1ccccc1 | 65.9

Same assay, conditions: 10 µM unless noted

Row | Compound | growth
3 | O=C(Nc1ccc(F)cc1)Nc1nc2ccc([N+](=O)[O-])cc2s1 | 9.04% (active)
4 | c1ccc(CSc2nnc(-c3ccc4nc(-c5ccccc5)[nH]c4c3)o2)cc1 | 55%
5 | Cc1cc(C)c2[nH]c(=O)c(C(c3nnnn3Cc3ccc4c(c3)OCO4)N3CCN(C)CC3)cc2c1 (stereo not given) | 105%
6 | COc1sc(/C=N/NC(=O)c2[nH]c3ccc(Br)cc3c2-c2ccccc2)cc1Br | 2.33% (active)
7 | Cc1cc(Cl)ccc1NC(=O)Nc1ccc(-c2ccc3c(c2)NC(=O)/C3=C\c2ccc[nH]2)cc1 | 25.8%
8 | Cc1ccc(Cl)cc1NC(=O)N/C(N)=N/c1nc2ccccc2s1 | -28.7% (active)
9 | Cn1cc(-c2cc(N)n3nc(-c4c[nH]c5ccccc45)cc3n2)c2cc(Cl)ccc21 | -70.5% (active)
10 | O=C(CSc1nnc(-c2ccc(-c3nc4ccccc4[nH]3)cc2)o1)Nc1ccc(Cl)cc1 | 22.9%
11 | CCCCCCCCCc1ccc(C(=O)Nc2cc(C)ccc2C(=O)OC)cc1 | 105%
12 | COc1ccc2[nH]cc(-c3cc4nc(-c5cn(C)c6ncc(Br)cc56)cc(N)n4n3)c2c1 | -49.8% (active)
13 | COc1c2c(c(Br)c3c1C(CCc1ccccc1)N(C)CC3)OCO2 (stereo not given) | 11.4%
14 | CCN(C(=O)CN1C(=O)/C(=C/c2ccco2)SC1=S)C1CCS(=O)(=O)C1 (stereo not given) | 103%
15 | Cc1ccccc1Nc1nnc(-c2c[nH]c3ccccc23)o1 | 25%
16 | CNS(=O)(=O)N1CCc2c(Br)c3c(c(OC)c2C1CCc1ccccc1)OCO3 (stereo not given) | 2.02% (active)
17 | CN1C(=O)/C(=C\C(=O)c2cc3ccccc3oc2=O)c2ccccc21 | 85.1%
18 | COc1cc(/C=N/NC(=O)c2ccc(OCc3nc4ccc(Cl)cc4[nH]3)cc2)cc(OC)c1OC | 43.3%
19 | COc1cc(NC(=O)CSc2nnc(-c3ccc(-c4nc5ccc(Cl)cc5[nH]4)cc3)o2)cc(OC)c1OC | 30.8%
20 | Cc1ccc(/C=C/C(=O)c2ccc(S(=O)(=O)NCCNc3nc(N(C)C)nc(N4CCOCC4)n3)cc2)cc1 | 21.1%
21 | NCCCCn1c(SCCc2c[nH]c3ccccc23)nnc1-c1ccc2ccccc2n1 | 13.1%

Row | Compound | growth
22 | CC[C@]12C=CCN3CC[C@@]4(c5ccc(OC)cc5N(C)[C@H]4[C@@](O)(C(=O)OC)[C@@H]1OC(=O)CCCC[P+](c1ccc(F)cc1)(c1ccc(F)cc1)c1ccc(F)cc1)[C@@H]32 | 16%
23 | CCCCN1C(=O)/C(=C\C(=O)c2cc3ccccc3oc2=O)c2ccccc21 | 85%
24 | CC(=O)c1ccc2c(N)c(C(=O)Nc3ccc(C(F)(F)F)cc3)sc2n1 | 56.7%
25 | CN(CCSSCCN1CCOCC1)C(=O)Oc1cc2c(c3ccccc13)[C@H](CCl)CN2C(=O)c1cc2cc(OCCCN3CCC3)ccc2[nH]1 | -23.5% (active)
26 | COc1ccc2[nH]c(O)c(N=NC(=O)c3ccc4nc(-c5ccc(Cl)cc5)[nH]c4c3)c2c1 | 78.6%
27 | Cc1ccc(O)cc1Nc1nc(SCCN2CCOCC2)nc2c1cnn2CC(Cl)c1ccc(Br)cc1 (stereo not given) | 17%
28 | Clc1ccccc1Nc1nnc(-c2c[nH]c3ccccc23)o1 | 15%
29 | Cc1cn(-c2cc(NC(=O)c3ccc(C)c(-n4cc(-c5cnc6cccnn56)nn4)c3)cc(C(F)(F)F)c2)cn1 | 54.9%
30 | O=C(c1ccc(Cl)cc1)C1[C@H](c2ccccc2Cl)[C@@H](c2ccccc2)NC12C(=O)Nc1ccccc12 (stereo not given in full) | -23.4% (active)
31 | O=C(N/N=C/c1ccc(-c2cccc([N+](=O)[O-])c2)s1)c1[nH]c2ccc(Br)cc2c1-c1ccccc1 | 109%
32 | Cn1cc(-c2cc3nc(-c4c[nH]c5ccccc45)cc(N)n3n2)c2ccccc21 | -33.9% (active)
33 | CC[C@]12C=CCN3CC[C@]4(C(=C(C(=O)OC)C1)Nc1cc(OC)c([C@@H]5[C@H]6O[C@H]6[C@@]6(CC)CC(C(=O)OC)=C7Nc8cc(OC)ccc8[C@@]78CCN5[C@@H]68)cc14)[C@@H]32 | 49.6%
34 | CN1CCc2c(sc3ncnc(N/N=C/c4cccc(Cl)c4Cl)c23)C1 | 88%
35 | COc1ccc2[nH]c(=O)c(CSc3ccccc3Nc3nccc(-c4ccc(Cl)cc4)n3)cc2c1 | 31.9%
36 | COc1ccc(Nc2nnc(-c3c[nH]c4ccccc34)o2)cc1 | 65.3%
37 | CN1CCN(C(=O)CCN(C(=O)Oc2cc3c(c4ccccc24)[C@H](CCl)CN3C(=O)c2cc3cc(OCCCN4CCC4)ccc3[nH]2)[C@H]2CCSSC2)CC1 | -63.3% (active)
38 | N#CC1=C(c2ccco2)Nc2c(c(-c3ccccc3)nn2-c2ccccc2)C12C(=O)Nc1ccc(Cl)cc12 (stereo not given) | 52.1%
39 | COc1cc(NC(=O)C(C)C)ccc1C(=O)NC(=S)Nc1ccc(S(N)(=O)=O)cc1 | 100%
40 | CCCn1c(NC(=O)c2cccc(C(N)=O)c2)nc2cc(CN3CCCCC3)ccc21 | 22.8%
